For some assays here: Entries with a potency or affinity are not part of this list.
Assays:
Parameters in all cases: scale not given: direction of the effect not stated beside the values
[1] = biological target: AMP-activated protein kinase, AMPK (Homo sapiens) (UniProt P54646+O43741+P54619+Q9UGJ0+Q9Y478+Q13131+Q9UGI9); test: AMP-dependent Kinase enzyme assay. An in vitro enzyme assay that detects ADP turnover that is directly proportional to AMPK activity. This uses naive AMPK that is activated during the assay with MK-8722; type: functional; settings: 30 µM
[2] = biological target: Protein translocase subunit SecA (Escherichia coli (strain K12)) (UniProt P10408); test: Assay to Identify E. coli SecA ATPase Inhibitors; type: functional; settings: 30 µM
Protein translocase subunit SecA (Escherichia coli (strain K12)), sequence (P10408 whole entry): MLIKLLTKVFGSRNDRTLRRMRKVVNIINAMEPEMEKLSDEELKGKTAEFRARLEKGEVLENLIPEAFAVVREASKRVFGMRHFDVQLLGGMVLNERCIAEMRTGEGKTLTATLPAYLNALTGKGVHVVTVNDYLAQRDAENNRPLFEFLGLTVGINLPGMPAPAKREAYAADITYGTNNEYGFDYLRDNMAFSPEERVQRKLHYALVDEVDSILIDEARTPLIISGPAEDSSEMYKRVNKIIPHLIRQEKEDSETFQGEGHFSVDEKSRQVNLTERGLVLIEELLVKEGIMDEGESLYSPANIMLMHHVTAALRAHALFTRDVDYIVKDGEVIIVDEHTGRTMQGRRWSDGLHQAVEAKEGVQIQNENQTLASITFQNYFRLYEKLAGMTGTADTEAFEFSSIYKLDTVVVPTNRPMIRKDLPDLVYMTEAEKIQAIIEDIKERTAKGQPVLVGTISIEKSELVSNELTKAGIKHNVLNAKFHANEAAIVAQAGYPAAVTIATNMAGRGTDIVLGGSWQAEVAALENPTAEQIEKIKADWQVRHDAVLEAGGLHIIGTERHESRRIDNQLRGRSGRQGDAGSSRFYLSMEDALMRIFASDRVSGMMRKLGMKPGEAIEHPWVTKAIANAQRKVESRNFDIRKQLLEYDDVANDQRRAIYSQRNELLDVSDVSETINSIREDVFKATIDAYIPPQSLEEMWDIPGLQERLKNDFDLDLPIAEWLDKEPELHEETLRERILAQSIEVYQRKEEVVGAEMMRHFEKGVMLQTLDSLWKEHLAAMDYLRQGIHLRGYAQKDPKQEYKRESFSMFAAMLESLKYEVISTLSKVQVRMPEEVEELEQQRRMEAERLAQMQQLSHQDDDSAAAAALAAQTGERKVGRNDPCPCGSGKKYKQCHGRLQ

[3] = biological target: T1, Ubiquitin-activating enzyme e1, putative (Leishmania donovani (strain BPK282A1)) (UniProt E9BSI1); test: Leishmania donovani Ubiquitin Activating Enzyme (LdE1); type: functional; settings: 30 µM
T1 sequence (whole entry): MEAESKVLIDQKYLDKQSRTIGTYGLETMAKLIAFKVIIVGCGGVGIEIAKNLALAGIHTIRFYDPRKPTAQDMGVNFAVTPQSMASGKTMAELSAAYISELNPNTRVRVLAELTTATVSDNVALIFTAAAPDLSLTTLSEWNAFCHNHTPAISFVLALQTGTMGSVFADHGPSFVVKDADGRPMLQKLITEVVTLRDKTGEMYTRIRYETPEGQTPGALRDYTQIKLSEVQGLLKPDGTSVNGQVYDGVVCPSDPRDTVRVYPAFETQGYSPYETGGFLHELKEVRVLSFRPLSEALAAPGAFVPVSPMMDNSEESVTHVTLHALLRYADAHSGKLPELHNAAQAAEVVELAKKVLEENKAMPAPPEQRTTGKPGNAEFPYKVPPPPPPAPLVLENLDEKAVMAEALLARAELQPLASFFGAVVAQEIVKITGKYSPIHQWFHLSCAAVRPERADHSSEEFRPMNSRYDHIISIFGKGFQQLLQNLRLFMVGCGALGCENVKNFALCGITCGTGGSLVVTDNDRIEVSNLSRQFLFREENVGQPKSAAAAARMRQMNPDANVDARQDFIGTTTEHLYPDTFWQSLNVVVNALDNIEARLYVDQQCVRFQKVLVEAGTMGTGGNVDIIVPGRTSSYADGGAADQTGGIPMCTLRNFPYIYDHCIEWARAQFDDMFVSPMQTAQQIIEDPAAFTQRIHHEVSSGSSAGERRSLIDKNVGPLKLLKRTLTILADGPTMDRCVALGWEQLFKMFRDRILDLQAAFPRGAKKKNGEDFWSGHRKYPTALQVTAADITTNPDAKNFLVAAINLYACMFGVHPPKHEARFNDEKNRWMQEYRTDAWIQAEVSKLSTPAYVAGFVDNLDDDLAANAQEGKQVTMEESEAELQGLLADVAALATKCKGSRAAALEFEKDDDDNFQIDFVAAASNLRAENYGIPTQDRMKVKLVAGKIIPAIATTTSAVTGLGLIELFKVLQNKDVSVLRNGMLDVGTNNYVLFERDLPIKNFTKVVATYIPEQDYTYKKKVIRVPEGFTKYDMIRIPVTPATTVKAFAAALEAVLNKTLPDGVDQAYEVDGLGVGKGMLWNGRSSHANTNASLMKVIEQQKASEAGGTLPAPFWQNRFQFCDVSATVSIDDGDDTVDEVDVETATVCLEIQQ

[4] = biological target: Sialic acid-binding Ig-like lectin 9 (Homo sapiens) (UniProt Q9Y336); test: Hs-Siglec9 ALPHAscreen SOP 20170721; settings: 10 µM
Sialic acid-binding Ig-like lectin 9 (Homo sapiens), sequence (Q9Y336 whole entry): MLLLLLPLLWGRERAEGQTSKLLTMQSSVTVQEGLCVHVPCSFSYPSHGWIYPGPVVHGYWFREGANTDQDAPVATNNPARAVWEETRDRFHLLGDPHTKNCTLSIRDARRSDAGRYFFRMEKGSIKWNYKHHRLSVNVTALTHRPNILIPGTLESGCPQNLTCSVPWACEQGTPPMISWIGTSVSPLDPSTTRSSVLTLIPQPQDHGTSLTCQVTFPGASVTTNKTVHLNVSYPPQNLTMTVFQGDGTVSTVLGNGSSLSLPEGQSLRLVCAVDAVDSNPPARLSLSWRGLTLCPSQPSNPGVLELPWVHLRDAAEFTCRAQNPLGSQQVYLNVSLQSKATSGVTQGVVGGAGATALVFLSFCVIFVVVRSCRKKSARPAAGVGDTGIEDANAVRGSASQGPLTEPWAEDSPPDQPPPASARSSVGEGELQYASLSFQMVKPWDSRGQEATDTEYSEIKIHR

[5] = tested on: Trypanosoma cruzi; test: Trypanosoma cruzi phosphomannomutase and mannose-1-phosphate guanylyltransferase assay; type: functional; settings: 10 µM
[6] = biological target: T2, Arginase-2, mitochondrial (Homo sapiens) (UniProt P78540); test: in vitro enzyme assay to detect the production of urea directly proportional to the activity of Arginase II; type: functional; settings: 33.3 µM; also: in the data most compounds retested in dose-response had high values
T2 sequence (whole entry): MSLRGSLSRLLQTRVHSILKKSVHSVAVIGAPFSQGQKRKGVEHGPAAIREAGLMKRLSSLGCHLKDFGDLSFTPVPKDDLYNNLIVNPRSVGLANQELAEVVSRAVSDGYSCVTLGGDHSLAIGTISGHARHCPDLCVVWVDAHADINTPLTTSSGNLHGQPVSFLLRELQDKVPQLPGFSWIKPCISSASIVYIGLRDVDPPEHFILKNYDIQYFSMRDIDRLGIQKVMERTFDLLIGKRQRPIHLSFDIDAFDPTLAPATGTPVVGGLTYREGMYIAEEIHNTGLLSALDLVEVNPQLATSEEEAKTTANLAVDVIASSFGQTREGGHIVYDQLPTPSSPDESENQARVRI

[7] = biological target: T3, Proteasome subunit beta (Trypanosoma cruzi) (UniProt O96673); test: Trypanosoma cruzi proteasome chymotrypsin-like activity (TcProtChymo) assay.; also: in the data most compounds retested in dose-response had high values; type: functional; settings: 9.37 µM
T3 sequence (whole entry): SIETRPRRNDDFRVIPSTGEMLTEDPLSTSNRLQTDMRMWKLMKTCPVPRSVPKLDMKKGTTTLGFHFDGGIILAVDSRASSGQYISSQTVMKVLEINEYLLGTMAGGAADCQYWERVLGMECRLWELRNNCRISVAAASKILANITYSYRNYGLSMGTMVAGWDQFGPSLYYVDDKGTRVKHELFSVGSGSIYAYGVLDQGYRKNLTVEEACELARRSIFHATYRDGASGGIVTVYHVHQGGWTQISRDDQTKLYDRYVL

[8] = species on record: Homo sapiens; test: To identify inhibition of the IFN signalling (Jak-Stat) pathway via expression of an eGFP reporter gene under the control of an IFN-stimulated response element (ISRE) containing MxA promoter.; type: functional; settings: 30 µM
[9] = biological target: T4, Tyrosyl-tRNA synthetase, putative (Trypanosoma cruzi (strain CL Brener)) (UniProt Q4DSP6); test: Trypanosoma cruzi tyrosyl tRNA synthetase (TcYRS) _High Tyrosine SOP; type: functional; settings: 30 µM; also: in the data most compounds retested in dose-response had high values
T4 sequence (whole entry): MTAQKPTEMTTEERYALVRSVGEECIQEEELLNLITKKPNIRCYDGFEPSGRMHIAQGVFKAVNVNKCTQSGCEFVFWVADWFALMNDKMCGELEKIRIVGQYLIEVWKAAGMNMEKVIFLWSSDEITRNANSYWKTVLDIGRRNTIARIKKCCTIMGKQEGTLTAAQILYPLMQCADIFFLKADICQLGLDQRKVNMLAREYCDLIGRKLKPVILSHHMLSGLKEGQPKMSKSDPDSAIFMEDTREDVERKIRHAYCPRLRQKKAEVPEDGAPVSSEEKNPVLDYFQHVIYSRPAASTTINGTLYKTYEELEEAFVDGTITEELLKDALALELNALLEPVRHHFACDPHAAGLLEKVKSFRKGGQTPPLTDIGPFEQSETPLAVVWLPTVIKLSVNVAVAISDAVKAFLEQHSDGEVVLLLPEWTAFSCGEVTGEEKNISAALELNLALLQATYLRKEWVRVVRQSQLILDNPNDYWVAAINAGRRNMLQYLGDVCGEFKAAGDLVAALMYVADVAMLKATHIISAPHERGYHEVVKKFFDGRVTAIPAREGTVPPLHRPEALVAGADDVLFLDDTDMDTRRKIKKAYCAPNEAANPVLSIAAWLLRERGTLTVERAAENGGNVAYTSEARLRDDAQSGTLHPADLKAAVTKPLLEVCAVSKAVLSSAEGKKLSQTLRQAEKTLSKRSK

[10] = biological target: T4, Tyrosyl-tRNA synthetase, putative (Trypanosoma cruzi (strain CL Brener)); test: Trypanosoma cruzi tyrosyl tRNA synthetase (TcYRS) SOP; type: functional; settings: 30 µM
[11] = biological target: Chromo domain-containing protein 1 (Saccharomyces cerevisiae (strain ATCC 204508 / S288c) (Baker's yeast)) (UniProt P32657); test: ScCHD-1 Enzyme Inhibition Assay; type: functional; settings: 30 µM; also: in the data most compounds retested in dose-response had high values
Chromo domain-containing protein 1 (Saccharomyces cerevisiae (strain ATCC 204508 / S288c) (Baker's yeast)), sequence (P32657 whole entry, the tested form may be a part): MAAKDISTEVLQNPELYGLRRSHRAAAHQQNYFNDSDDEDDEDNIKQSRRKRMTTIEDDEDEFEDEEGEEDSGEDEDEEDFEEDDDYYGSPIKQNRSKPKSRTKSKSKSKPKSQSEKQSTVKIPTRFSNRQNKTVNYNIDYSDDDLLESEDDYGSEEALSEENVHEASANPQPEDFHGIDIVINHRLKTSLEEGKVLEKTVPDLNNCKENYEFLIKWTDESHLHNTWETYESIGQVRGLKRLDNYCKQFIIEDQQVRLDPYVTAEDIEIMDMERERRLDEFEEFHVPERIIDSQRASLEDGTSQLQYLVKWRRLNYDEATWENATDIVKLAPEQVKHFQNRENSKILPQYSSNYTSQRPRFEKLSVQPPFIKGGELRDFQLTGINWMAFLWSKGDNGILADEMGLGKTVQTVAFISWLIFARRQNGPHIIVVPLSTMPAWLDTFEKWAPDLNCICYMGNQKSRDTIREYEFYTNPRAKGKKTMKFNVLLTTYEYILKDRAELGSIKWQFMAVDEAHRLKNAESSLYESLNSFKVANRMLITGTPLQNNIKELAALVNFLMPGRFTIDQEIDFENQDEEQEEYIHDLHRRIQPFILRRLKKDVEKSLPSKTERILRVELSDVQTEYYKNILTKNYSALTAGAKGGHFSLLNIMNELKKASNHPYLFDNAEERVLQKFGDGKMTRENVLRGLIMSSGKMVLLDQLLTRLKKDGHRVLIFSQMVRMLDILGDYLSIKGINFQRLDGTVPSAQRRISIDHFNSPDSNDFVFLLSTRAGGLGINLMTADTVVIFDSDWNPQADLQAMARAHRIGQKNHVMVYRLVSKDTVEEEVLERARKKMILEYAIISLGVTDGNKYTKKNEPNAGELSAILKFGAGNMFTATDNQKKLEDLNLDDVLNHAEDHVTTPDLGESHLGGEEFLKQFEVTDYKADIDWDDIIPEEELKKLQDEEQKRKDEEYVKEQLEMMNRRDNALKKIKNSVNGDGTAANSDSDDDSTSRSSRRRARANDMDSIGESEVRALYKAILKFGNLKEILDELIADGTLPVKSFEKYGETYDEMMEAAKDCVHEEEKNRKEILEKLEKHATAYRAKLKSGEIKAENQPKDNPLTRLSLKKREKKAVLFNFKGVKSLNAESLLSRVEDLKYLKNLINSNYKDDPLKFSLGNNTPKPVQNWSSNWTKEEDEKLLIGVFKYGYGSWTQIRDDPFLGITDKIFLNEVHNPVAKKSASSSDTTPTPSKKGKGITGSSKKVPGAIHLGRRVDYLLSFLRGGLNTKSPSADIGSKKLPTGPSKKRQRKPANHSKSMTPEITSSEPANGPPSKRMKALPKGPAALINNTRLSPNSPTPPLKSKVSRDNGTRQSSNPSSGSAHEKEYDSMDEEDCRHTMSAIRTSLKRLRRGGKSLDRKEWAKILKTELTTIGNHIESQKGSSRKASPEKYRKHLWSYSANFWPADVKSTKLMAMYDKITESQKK

**Q.** For `CN1CCCN(c2ccc(F)cc2CNC(=O)c2ccsc2)CC1`, which Percent Effect [1] is on record?
**A.** The Percent Effect was 5.4%.

**Q.** For `Cc1cc(NC(=O)C(C)N2CCCN(c3nccs3)CC2)on1` (configuration not stated), which Percent Effect [2] is on record?
**A.** The Percent Effect was -5.38%.

**Q.** And the Percent Effect [3]?
**A.** Its Percent Effect is 7.69%.

**Q.** What about the Percent Effect [4] of the same compound?
**A.** The Percent Effect was 6.57%.

**Q.** And the Percent Effect [5]?
**A.** Its Percent Effect is 1.03%.

**Q.** What about the Percent Effect [6] of the same compound?
**A.** Its Percent Effect is 5.74%.

**Q.** What about the Percent Effect [7] of the same compound?
**A.** Its Percent Effect is 7.08%.

**Q.** And the Percent Effect [8]?
**A.** Its Percent Effect is 12.4%.

**Q.** And the Percent Effect [9]?
**A.** Its Percent Effect is 0.478%.

**Q.** And the Percent Effect [10]?
**A.** The Percent Effect was 8.43%.

**Q.** What about the Percent Effect [11] of the same compound?
**A.** The Percent Effect was 6.1%.

**Q.** With `Cc1[nH]c2ccccc2c1-c1ccnc(NC[C@H](O)CO)n1` as the compound, how does the Percent Effect [2] read?
**A.** Its Percent Effect is -3.38%.

**Q.** And the Percent Effect [3]?
**A.** The Percent Effect was 5.33%.

**Q.** What about the Percent Effect [4] of the same compound?
**A.** The Percent Effect was -5%.

**Q.** And the Percent Effect [5]?
**A.** Its Percent Effect is -8.23%.

**Q.** What about the Percent Effect [6] of the same compound?
**A.** The Percent Effect was -5.32%.

**Q.** What about the Percent Effect [7] of the same compound?
**A.** Its Percent Effect is 8.23%.

**Q.** And the Percent Effect [8]?
**A.** Its Percent Effect is 23.4%.

**Q.** What about the Percent Effect [9] of the same compound?
**A.** Its Percent Effect is -1.58%.

**Q.** And the Percent Effect [10]?
**A.** The Percent Effect was -7.69%.

**Q.** What about the Percent Effect [11] of the same compound?
**A.** Its Percent Effect is -13.5%.

**Q.** Which Percent Effect [1] does the source give for `Cc1nc(C)c(CN2CCOC(Cc3ccccc3Cl)C2)nc1C` (configuration not stated) here?
**A.** The Percent Effect was 0.455%.

**Q.** Which Percent Effect [2] does the source give for `O=C(NCCCNc1ccccc1)c1scnc1Cl` here?
**A.** Its Percent Effect is -4.57%.

**Q.** And the Percent Effect [3]?
**A.** Its Percent Effect is 13.3%.

**Q.** And the Percent Effect [4]?
**A.** Its Percent Effect is -2.42%.

**Q.** What about the Percent Effect [5] of the same compound?
**A.** The Percent Effect was -3.61%.

**Q.** And the Percent Effect [6]?
**A.** Its Percent Effect is 0.444%.

**Q.** And the Percent Effect [7]?
**A.** Its Percent Effect is 8.06%.

**Q.** What about the Percent Effect [8] of the same compound?
**A.** Its Percent Effect is 24.4%.

**Q.** What about the Percent Effect [9] of the same compound?
**A.** The Percent Effect was 3.68%.

**Q.** What about the Percent Effect [10] of the same compound?
**A.** Its Percent Effect is 12.8%.

**Q.** What about the Percent Effect [11] of the same compound?
**A.** Its Percent Effect is -10.6%.

Reference: ChEMBL document CHEMBL3988442, “University of Dundee, Small-Polar-MMV Screening Library” (2021)
